# This is a sample that favours compounds with a hit; in the whole collection about 3.7% have one here.
# Anthrax LF prot: inhibitors of Bacillus anthracis lethal factor protease | multiplex microsphere protease cleavage assay, LF | inhibition, % at 10 µM | P15917 | actives 0.12% (n = 360,000); note: plate controls were buffer without enzyme for full effect and enzyme alone for no effect
# MazEF act: MazEF (E. coli) toxin RNase activation; P0AE70; activation, % at 20 µM; FAM/BHQ RNA-DNA oligo cleavage fluorescence, 5 h; actives 0.32% (n = 350,000); in the data active = activation above about 50%
# Bead autofluor: compound fluorescence in toxin protease inhibitor counterscreen. compound autofluorescence counterscreen, microsphere flow cytometry; stronger effect = higher value. fluorescence intensity (test concentration not listed). actives 3.1% (n = 360,000); in the data active = fluorescence intensity above about 16000; inconclusive = no clear call, values can overlap the other calls
# BoNT-A LC inh2: inhibitors of Botulinum neurotoxin A light chain protease | multiplex microsphere protease substrate cleavage, flow cytometry | inhibition, % at 10 µM | actives 0.17% (n = 360,000) | AID 588499; note: plate controls were buffer without enzyme for full effect and enzyme alone for no effect
# BoNT F protease: inhibitors of Botulinum neurotoxin F light chain protease. inhibition, % at 10 µM. Multiplex microsphere protease cleavage assay, flow cytometry. actives 0.22% (n = 360,000); in the data active = inhibition above about 35%, passing the limit was not always enough; inconclusive = no clear call, values can overlap the other calls; note: plate controls were buffer without enzyme for full effect and enzyme alone for no effect
# Numbers without * were called inactive; ? = inconclusive; nt = no result given. Cut-off read from the data, not from the text of the source, unless noted: active = inhibition above about 30%; inconclusive = no clear call, values can overlap the other calls; inactive = below that.
SMILES,Anthrax LF prot,MazEF act,Bead autofluor,BoNT-A LC inh2,BoNT F protease
C=CCC[C@@H](CCCCC)OC(=O)/C=C/[C@H](O)[C@@H](O)C[C@H](O)CC=C,-3.9,nt,4342,0.3,-0.9
COc1ccccc1NC(=O)CSc1ncnc2c1oc1ccccc12,-2.3,-2.0,20328*,0.8,0.5
NC(=O)CSc1n[nH]c(-c2ccco2)n1,3.1,0.5,4282,0.0,-8.0
Cc1ccc(C(=O)CCC(=O)N2CCC(C(N)=O)CC2)s1,-4.6,0.3,3908,-0.4,-5.0
Cc1noc(C)c1S(=O)(=O)NC(=O)C1(C)CCN1C(=O)CC(c1ccccc1)c1ccccc1 (stereo unspecified),-2.7,nt,3810,-0.6,-5.1
CCOc1ccc(OCC)c(NC(=O)C2CCCN(c3ncccn3)C2)c1 (stereo unspecified),-6.1,-1.4,7567,0.3,-12.4
Cc1c(NS(=O)(=O)c2cccc(C(=O)Nc3cccc(F)c3)c2)c(=O)n(-c2ccccc2)n1C,-6.3,-4.6,4180,5.5,8.6
CCN(CC(=O)Nc1ccc2c(c1)OCCO2)Cc1cc(=O)oc2c(C)c(C)ccc12,-1.9,7.9,20523*,?,9.4
O=C(C1CCCO1)N1CCN(S(=O)(=O)c2cc(C(F)(F)F)ccc2Cl)CC1 (stereo unspecified),-0.8,0.7,?,2.7,27.5
Nc1nncn1C(=O)CCCOc1ccccc1,-2.6,2.9,4820,-1.0,-9.0
CCCC[C@@H]1CNCCN1CC1(c2ccccc2)CC1,-0.9,7.2,5313,-0.6,-13.9
O=C1c2ccccc2C(c2nnnn2-c2ccc3c(c2)OCCO3)N1CCCN1CCOCC1 (stereo unspecified),-9.1,nt,4149,-0.8,-3.0
Cc1cccc(NC(=O)C2CCCN(C(=O)NC3CCCCC3)C2)c1C (stereo unspecified),-0.8,3.4,22986*,0.4,-1.2
Nc1nsnc1C(=O)NCCO,-0.6,4.3,17466*,-3.0,-4.6
COc1ccc(N=C2SC(CC(=O)Nc3ccc(OC)cc3OC)C(=O)N2C)cc1 (stereo unspecified),-2.5,-1.6,20859*,3.2,4.7
O=C(NCc1cccs1)c1nn2cccnc2c1Cl,-6.1,1.8,2927,-0.1,-3.0
CS(=O)(=O)N(CC(=O)NC1CCCC1)Cc1ccc(Cl)cc1,0.3,3.4,17349*,-2.7,-0.4
CCOc1ccc(NC(=O)CSCc2cnn(-c3ccccc3)c2-n2cccc2)cc1,-1.7,0.6,19959*,1.2,-1.2
O=C(C(=Cc1ccc(F)cc1)C(=O)c1ccccc1)c1ccccc1,-2.1,nt,4252,-0.6,-3.9
CN(C(=O)CSc1nc(-c2ccccc2)cn1N)C(c1ccccc1)c1ccccc1,-10.8,-3.2,24699*,-4.4,-5.0
O=C(NC(=S)Nc1ccc(N2CCCCC2)cc1)c1ccco1,-14.2,0.7,20910*,3.4,2.4
CCOC(=O)[C@]12CCCC=C1N(Cc1cccc3ccccc13)C(=O)[C@H](CC(=O)NCCCN1CCCC1=O)C2,3.3,nt,5465,0.4,2.3
CC(C)c1nc2sc3ccccc3c(=O)c2c(=O)n1Cc1ccccc1,-19.3,-0.5,3628,?,?
Cc1ccc(/C=N\Nc2cn[nH]c(=O)c2Cl)cc1,-1.0,7.7,23558*,0.8,-5.4
Cc1ccc(NC(=O)CN2CCN(C(=O)C3CCCO3)CC2)c(C)c1 (stereo unspecified),2.8,5.1,5204,0.7,3.5
SMILES,Anthrax LF prot,MazEF act,Bead autofluor,BoNT-A LC inh2,BoNT F protease
O=C(O)CNc1nc(-c2ccccc2)nc2c1oc1ccccc12,0.6,-0.1,4190,0.9,-8.8
O=C(Nc1ccccc1)c1ccc(OC(=O)c2cc3ccccc3o2)cc1,2.2,-0.7,21900*,1.7,3.9
Cc1cc(C(=O)NCc2ccco2)no1,-0.7,-7.4,22251*,2.9,4.4
COc1ccc(C2CC(c3ccccc3)=NN2S(=O)(=O)c2ccc(C)cc2)c(OC)c1 (stereo unspecified),20.0,-17.4,20530*,0.8,29.6
Cc1cc(NC(=O)c2cccc(S(=O)(=O)N3CCCCCC3)c2)no1,-0.8,4.5,17368*,-2.3,-5.1
COC(=O)Cc1ccc(OC(=O)CCS(=O)(=O)c2ccc(C)cc2)cc1,-1.4,-4.4,5068,1.2,1.3
c1coc(-c2cc3nc(NC4CCCCC4)ccn3n2)c1,-3.3,nt,3963,-0.4,-10.7
CC(=O)Nc1ccc(N/C=C/C(=O)c2ccc(Cl)cc2)cc1,nt,56.9*,nt,nt,nt
COc1ccc(C2CC=C(C(C)=O)CN2S(=O)(=O)c2ccccc2)cc1 (stereo unspecified),11.9,nt,4223,0.3,3.3
OC[C@H]1O[C@@H](c2nc(-c3cccc4ccccc34)no2)[C@H](O)[C@@H]1O,-0.6,nt,2815,-0.2,-0.6
Cc1ccccc1NC(=O)CSc1nc(N)c(C#N)cc1C#N,-2.1,-3.2,16586*,0.0,0.0
CC(C)c1cccc(C(C)C)c1NC(=O)CCN1C(=O)NC2(CCCC2)C1=O,-4.5,-3.9,2969,0.3,4.6
COc1ccc(C2C(=O)N(CCc3ccccc3)CC(=O)N2C2CCCC2)cc1 (stereo unspecified),-1.1,-6.8,23925*,-2.2,-0.3
Cc1ccc(S(=O)(=O)N(C)c2ccc3c(c2)C(=O)c2ccccc2-3)cc1,-2.6,nt,5828,2.5,8.6
COc1cc(OC)cc(C(=O)NC(=S)NCc2ccco2)c1,-5.9,-17.0,16948*,?,-2.6
Nc1nc2ccccc2n1S(=O)(=O)c1ccc(Cl)cc1,5.0,nt,2903,0.0,2.8
O=C(CCSCCc1ccccn1)Nc1ccc(Br)cn1,0.0,1.9,23488*,1.1,0.1
COc1ccc(NC(=O)CN2C(=O)C(C)Oc3ccc(C)cc32)cc1 (stereo unspecified),11.1,6.0,4418,-0.5,?
Cc1cccnc1CNC(=O)C1(C)CCCN1CC(C)C (stereo unspecified),-1.5,nt,4234,0.2,0.8
O=C(Nc1nccs1)c1ccc(COc2ccccc2)o1,nt,3.0,nt,nt,nt
COC(=O)c1ccccc1NC(=O)C1CCC(=O)N1S(=O)(=O)c1ccc(C)cc1 (stereo unspecified),0.5,20.2,16363*,?,1.4
CC(=O)Nc1cccc(-c2ccnc3c2CC(C)(C(=O)Nc2cccc(Oc4ccccc4)c2)O3)c1 (stereo unspecified),-6.4,nt,4251,-0.7,-8.1
CC1CCCCN1C(=O)CSc1nc2cc3c(cc2c(=O)n1Cc1ccc2c(c1)OCO2)OCO3 (stereo unspecified),1.3,-0.5,21942*,?,0.9
O=C(c1ccc(F)cc1)C1CCN(C(=O)NCc2ccccc2)CC1,-0.2,6.4,24106*,-1.1,-0.8
N#Cc1ccc(CSc2ccc(S(=O)(=O)N3CCCCCC3)cn2)cc1,0.0,-4.3,5327,1.6,-5.3
SMILES,Anthrax LF prot,MazEF act,Bead autofluor,BoNT-A LC inh2,BoNT F protease
Cc1c(C(=O)Nc2cccc([N+](=O)[O-])c2)csc1-c1ccccc1,-7.5,10.7,16284*,-0.8,-3.6
CC1=C(C(=O)Nc2cccnc2)C(c2ccncc2)n2nnnc2N1 (stereo unspecified),1.8,2.7,19936*,?,-1.5
Cc1nnsc1S(=O)c1ccccc1Cl (stereo unspecified),6.9,3.0,2870,2.3,-10.5
CC(C)C(=O)NC(C)C(c1cccs1)N1CCN(C)CC1 (stereo unspecified),-3.4,5.9,23161*,-3.4,-3.1
COc1ccc(CNC(=O)c2ccc(S(=O)(=O)NCc3ccco3)cc2)cc1,0.1,4.9,?,-0.3,?
CCOC(=O)C1CCN(S(=O)(=O)c2c(Cl)ccc3nonc23)CC1,0.2,nt,4611,7.6,4.9

# Screening results: PubChem BioAssay, several laboratories
